This is part of a sample that, as a whole, favours compounds with a hit. Of some 83,000 tested, about 20% had one in any assay.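 Negative percent growth values reflect cell death: -40 means 40% of the cells present at the start died, and -100 means all died.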 Values without a mark were called inactive. The source made the active and inactive calls. Rule for the calls: active = growth percent below 10; inactive = the rest.
The compounds below were run on CAKI-1 renal (assay: NCI-60 one-dose screen, 48 h (100 = growth as untreated, 0 = no growth, -100 = all killed)). Conditions: 10 µM unless noted.

Structure (SMILES)	growth
O=C(c1ccccc1)C1OC1C(=O)c1ccccc1 (stereo unspecified)	14.6%
CC(C)=CC[C@@H]1CC2(CC=C(C)C)C(=O)C(OC3(C(=O)c4ccccc4)C(=O)C4(CC=C(C)C)C[C@@H](CC=C(C)C)C(C)(C)C(CC=C(C)C)(C4=O)C3=O)(C(=O)c3ccccc3)C(=O)C(CC=C(C)C)(C2=O)C1(C)C (stereo partly specified)	11.5%
CCCCc1nc(Cl)c(C2CC(c3ccc(S(N)(=O)=O)cc3)=NN2c2ccc(C#N)cc2)[nH]1 (stereo unspecified)	67.6%
COc1cc(Cl)cc(-c2nn(C(=O)NCCN3CCOCC3)cc2-c2ccncc2)c1	73.3%
O=[N+]([O-])c1ccc(N=Nc2c(NNc3ccc([N+](=O)[O-])cn3)cc(S(=O)(=O)O)c3ccccc23)nc1	64.1%
NC(=S)N1N=C(c2ccc(Cl)cc2)CC1c1cc2ccccc2[nH]c1=O (stereo unspecified)	114%
NC(=O)N/N=C\c1ccc([N+](=O)[O-])o1	86.9%
Cc1cc(N)cc(C)c1-c1c(Br)cc(N)cc1Br	35%
O=C1CCCN1C1CCN2CCCc3cccc1c32 (stereo unspecified)	105%
CCCCCCCCCCCCCCCC1=NCCN1	81.3%
C=CCCCCOc1cccc(/C=C2\N=C3SCCCN3C2=O)c1	92.6%
CC(CN1CCN(CC(C)Nc2ccnc3cc(Cl)ccc23)CC1)Nc1ccnc2cc(Cl)ccc12 (stereo unspecified)	11.2%
CCN1CCN(Cc2ccc(NC(=O)Nc3ccc(-n4ccc5c(NC(=O)c6ccccc6)nccc54)cc3)cc2C(F)(F)F)CC1	47.3%
N/C(=N\OC(=O)c1ccccc1)C(Cc1ccccc1)C(=O)NOC(=O)c1ccccc1 (stereo unspecified)	-44.6% (active)
C=CCN(CC#N)CC=C	107%
CCSc1cnnc2ccccc12	95.3%
CCN1C(=O)N(CC)C2C1NN=c1s/c(=C\c3ccc(Br)cc3)c(=O)n12 (stereo unspecified)	23.8%
OC(COCc1ccccc1)COCc1ccccc1	96.5%
N#CCCn1cnc2c(N)ncnc21	97%

Structure (SMILES)	growth
CCOC(=O)Nc1ccc2nc(Sc3ccc(Cl)cc3)sc2c1	19.2%
O=C(O)CSc1ccc(NCc2oc(CO)cc(=O)c2O)cc1	98.4%
COc1cccc(N2CCN(c3ncnc4cc[nH]c34)CC2)c1	71.6%
CCCCc1nc(Cl)c(C2CC(c3ccc(S(N)(=O)=O)cc3)=NN2c2cc(Cl)cc(Cl)c2)[nH]1 (stereo unspecified)	40.5%
CS(=O)(=O)c1ccc(Cl)c([N+](=O)[O-])c1	-88.3% (active)
CC(C)CC(=O)C(CCc1ccccn1)C(C)C (stereo unspecified)	79%
CC(C)c1ccc(-c2cnc3nonc3n2)cc1	60.7%
Cc1ccc(Nc2cc(Cl)c([N+](=O)[O-])cc2[N+](=O)[O-])cc1	32.8%
COc1cc2c(=O)n(CCCN(C)C)c3c4cc[nH]c4ncc3c2cc1OC	84.5%
COc1cc(C2CC(c3ccc(C)cc3)=NN2C=O)ccc1Oc1nc2c(c(=O)n(C)c(=O)n2C)n1C (stereo unspecified)	79.2%
CC(C)CCSc1nc(-c2ccc(F)cc2)c(C#N)c(N2CCCCC2)n1	75.6%
FC(F)(F)c1nn[nH]n1	97%
CCN(CC)CCNC(=O)n1cc(-c2ccncc2)c(-c2cc(Cl)cc(OC)c2)n1	68.1%
CS(=O)(=O)c1ccc(C(=O)Nc2ccc(Cl)c(-c3ccccn3)c2)c(Cl)c1	-17.6% (active)
CCOC(=O)c1cc(N)nc2ccccc12	102%
CCCCCCCOc1cccc(/C=C2\N=C3SCCCN3C2=O)c1	94.4%
Cn1cnc([N+](=O)[O-])c1S(=O)(=O)Oc1ccccc1	62.9%
Cc1c(C(=O)CCl)c(=O)n(-c2ccccc2)n1C	29.8%
CCN(CC)c1cc(C)c(Cc2c(OC)ccc3ccccc23)cc1C	93.1%

The compounds below were run on A498 renal in the same assay as above. Conditions: 10 µM unless noted.

Structure (SMILES)	growth
O=C(c1ccccc1)C1OC1C(=O)c1ccccc1 (stereo unspecified)	95.6%
CC(C)=CC[C@@H]1CC2(CC=C(C)C)C(=O)C(OC3(C(=O)c4ccccc4)C(=O)C4(CC=C(C)C)C[C@@H](CC=C(C)C)C(C)(C)C(CC=C(C)C)(C4=O)C3=O)(C(=O)c3ccccc3)C(=O)C(CC=C(C)C)(C2=O)C1(C)C (stereo partly specified)	-58% (active)
CCCCc1nc(Cl)c(C2CC(c3ccc(S(N)(=O)=O)cc3)=NN2c2ccc(C#N)cc2)[nH]1 (stereo unspecified)	74.2%
COc1cc(Cl)cc(-c2nn(C(=O)NCCN3CCOCC3)cc2-c2ccncc2)c1	65.7%
O=[N+]([O-])c1ccc(N=Nc2c(NNc3ccc([N+](=O)[O-])cn3)cc(S(=O)(=O)O)c3ccccc23)nc1	77.2%
NC(=S)N1N=C(c2ccc(Cl)cc2)CC1c1cc2ccccc2[nH]c1=O (stereo unspecified)	89.5%
NC(=O)N/N=C\c1ccc([N+](=O)[O-])o1	90.1%
Cc1cc(N)cc(C)c1-c1c(Br)cc(N)cc1Br	27.9%
O=C1CCCN1C1CCN2CCCc3cccc1c32 (stereo unspecified)	99.2%
CCCCCCCCCCCCCCCC1=NCCN1	65.5%
C=CCCCCOc1cccc(/C=C2\N=C3SCCCN3C2=O)c1	82.9%
CC(CN1CCN(CC(C)Nc2ccnc3cc(Cl)ccc23)CC1)Nc1ccnc2cc(Cl)ccc12 (stereo unspecified)	84.7%
CCN1CCN(Cc2ccc(NC(=O)Nc3ccc(-n4ccc5c(NC(=O)c6ccccc6)nccc54)cc3)cc2C(F)(F)F)CC1	105%
N/C(=N\OC(=O)c1ccccc1)C(Cc1ccccc1)C(=O)NOC(=O)c1ccccc1 (stereo unspecified)	59.5%
C=CCN(CC#N)CC=C	112%
CCSc1cnnc2ccccc12	89.3%
CCN1C(=O)N(CC)C2C1NN=c1s/c(=C\c3ccc(Br)cc3)c(=O)n12 (stereo unspecified)	12.6%
OC(COCc1ccccc1)COCc1ccccc1	89.7%
N#CCCn1cnc2c(N)ncnc21	112%

Structure (SMILES)	growth
CCOC(=O)Nc1ccc2nc(Sc3ccc(Cl)cc3)sc2c1	58%
O=C(O)CSc1ccc(NCc2oc(CO)cc(=O)c2O)cc1	106%
COc1cccc(N2CCN(c3ncnc4cc[nH]c34)CC2)c1	41.3%
CCCCc1nc(Cl)c(C2CC(c3ccc(S(N)(=O)=O)cc3)=NN2c2cc(Cl)cc(Cl)c2)[nH]1 (stereo unspecified)	81.7%
CS(=O)(=O)c1ccc(Cl)c([N+](=O)[O-])c1	106%
CC(C)CC(=O)C(CCc1ccccn1)C(C)C (stereo unspecified)	91.8%
CC(C)c1ccc(-c2cnc3nonc3n2)cc1	61.8%
Cc1ccc(Nc2cc(Cl)c([N+](=O)[O-])cc2[N+](=O)[O-])cc1	92.3%
COc1cc2c(=O)n(CCCN(C)C)c3c4cc[nH]c4ncc3c2cc1OC	18.8%
COc1cc(C2CC(c3ccc(C)cc3)=NN2C=O)ccc1Oc1nc2c(c(=O)n(C)c(=O)n2C)n1C (stereo unspecified)	76.9%
CC(C)CCSc1nc(-c2ccc(F)cc2)c(C#N)c(N2CCCCC2)n1	88%
FC(F)(F)c1nn[nH]n1	102%
CCN(CC)CCNC(=O)n1cc(-c2ccncc2)c(-c2cc(Cl)cc(OC)c2)n1	63.7%
CS(=O)(=O)c1ccc(C(=O)Nc2ccc(Cl)c(-c3ccccn3)c2)c(Cl)c1	6.2% (active)
CCOC(=O)c1cc(N)nc2ccccc12	95%
CCCCCCCOc1cccc(/C=C2\N=C3SCCCN3C2=O)c1	94.6%
Cn1cnc([N+](=O)[O-])c1S(=O)(=O)Oc1ccccc1	108%
Cc1c(C(=O)CCl)c(=O)n(-c2ccccc2)n1C	77.4%
CCN(CC)c1cc(C)c(Cc2c(OC)ccc3ccccc23)cc1C	96.6%
